Laboratory results reported in PubChem BioAssay (NCI).
Compounds without any hit were thinned out: in the full panel of roughly 83,000, 20% have a hit.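 Activity criterion: percent growth below 10, measured after cells in 96-well plates were exposed to a single compound concentration for 48 hours.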 Values without a mark were called inactive. Calls of active or inactive are those of the source.

Legend:
Experiment in all cases: NCI-60 one-dose screen, 48 h (100 = growth as untreated, 0 = no growth, -100 = all killed)
Details in all cases: 10 µM unless noted
NCI-H23 lung = tested on: NCI-H23 lung
NCI-H226 lung = tested on: NCI-H226 lung
NCI-H322M lung = tested on: NCI-H322M lung
HOP-62 NSCLC = tested on: HOP-62 NSCLC
NCI-H460 lung = tested on: NCI-H460 lung
HOP-92 NSCLC = tested on: HOP-92 NSCLC
NCI-H522 lung = tested on: NCI-H522 lung
A549/ATCC NSCLC = tested on: A549/ATCC NSCLC
786-0 renal = tested on: 786-0 renal
COLO 205 colon = tested on: COLO 205 colon

Row | Compound | growth (NCI-H23 lung) | growth (NCI-H226 lung) | growth (NCI-H322M lung) | growth (HOP-62 NSCLC) | growth (NCI-H460 lung) | growth (HOP-92 NSCLC) | growth (NCI-H522 lung) | growth (A549/ATCC NSCLC) | growth (786-0 renal) | growth (COLO 205 colon)
1 | COc1cc(/C=C/C(=O)c2ccc(NC(=O)CSc3nnc(-c4ccc(Cl)cc4)n3-c3ccccc3)cc2)cc(OC)c1OC | 55.9% | 82% | 96.5% | 96.5% | 80% | 97.9% | 63.8% | 69.8% | 79% | 79.8%
2 | O=C(NO)c1ccc(NCc2csc3ccccc23)cc1 | 48.5% | 64.8% | 85.7% | 65.3% | 39.8% | 71.7% | 33.1% | 70.3% | 71.3% | 50.1%
3 | CC1(C)C(N(O)C(=O)Nc2ccc(Cl)cc2)N(c2ccc(Cl)cc2)C(=O)N1CC(=O)N/N=C/C=C/c1ccc([N+](=O)[O-])o1 (stereo not given) | 3.01% (active) | 25.8% | 49% | 36.8% | -13.1% (active) | -30.9% (active) | -88.5% (active) | 6.98% (active) | -48.9% (active) | -81.3% (active)
4 | COc1cc2c(cc1C)NC(=O)/C2=C\c1c[nH]c2ccccc12 | 79.9% | 84% | 65.8% | 75.2% | 40.6% | 50.1% | 54.7% | 52.5% | 65.4% | 91.1%
5 | CCCCCCCCNC(C)C(O)c1ccc(SC(C)C)cc1 (stereo not given) | 74.2% | 96% | 87.9% | 85% | -37.7% (active) | -28.1% (active) | 12.1% | 98.8% | -14.9% (active) | 4.17% (active)
6 | CCCC(CCC)NCC(O)c1cc(-c2ccc(C(F)(F)F)cc2)nc(C(F)(F)F)c1 (stereo not given) | -59.4% (active) | -69.5% (active) | 0.686% (active) | -64.8% (active) | -60.1% (active) | -71.5% (active) | -77.5% (active) | -59.6% (active) | -61.5% (active) | -83.5% (active)
7 | CC1=NOCC(=O)N1 | 106% | 102% | 111% | 105% | 107% | 96% | 92.8% | 89.7% | 101% | 108%
8 | COc1ccc(NC(=O)C2c3ccccc3C(=O)N(CC(C)C)C2c2cccs2)cc1 (stereo not given) | 95.2% | 92.7% | 110% | 90.1% | 94.3% | 94.1% | 92.3% | 89.5% | 98.8% | 105%
9 | O=C1/C(=C\c2cccn2Cc2ccc(F)cc2)c2ccccc2N1c1c(Cl)cccc1Cl | 81.1% | 64% | 69.4% | 92.1% | 87.7% | 66% | 77% | 69.4% | 76.6% | 84.9%
10 | CCOC(=O)c1sc2nc(-c3cc4ccccc4o3)cc(-c3ccc(Cl)cc3)c2c1N | 98.9% | 89.2% | 112% | 107% | 110% | 71.1% | 88.6% | 123% | 118% | 115%
11 | COc1cccc(Cn2c(-c3nonc3NC(C)=O)nc3ccccc32)c1 | 39.8% | 60.9% | 33.7% | 38.9% | 20.7% | 29.6% | -20.6% (active) | 41.4% | 45.8% | 23.8%
12 | COc1ccc(-c2nsc3c2NC(=O)CC3c2ccc3c(c2)OCO3)cc1 (stereo not given) | 35.1% | 68.4% | 43.9% | 31.2% | 19.1% | 2.96% (active) | -30.1% (active) | 26.6% | 57.5% | -14.4% (active)
13 | CCC1CCc2nc3sc(C(=O)Nc4cccc(F)c4)c(N)c3cc2C1 (stereo not given) | 91.7% | 85.2% | 87.8% | 74.1% | 74.5% | 61.4% | 70.1% | 66.3% | 83.1% | 67.8%
14 | COc1cc(NC(C)CCCN)c2ncccc2c1Sc1ccc(Cl)cc1 (stereo not given) | 86% | 76.1% | 77% | 67.7% | 10.1% | 15.2% | 75.4% | 59.1% | 63.7% | -77.4% (active)
